HTT ATP protect – protects HTT-Q103 PC12 cells, measured by ATP; PC12 HTT-Q103 induced, cytoprotection, ATP luminescence, 40 h; Potency, µM (doses to about 56.4 µM), without a hit: cytoprotection (ATP increase), usual class: activators; hit rate 0.14% among 230,000; AID 1471; further: potency means the concentration at half of the fitted maximal effect; % of control where 0% means no effect; nearly all actives have a fitted effect of over 45% in size
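Compounds were screened for protection of PC12 cells against cell death after tebufenozide induction (100 nM final) of mutant Huntingtin exon 1 (Q103) fused to GFP.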
HttQ103 aggreg – inhibitors of mutant huntingtin aggregate formation in PC12 cells. PC12 HttQ103-GFP aggregates, Acumen cytometry, 40 h. Potency, µM (highest dose often 46.1 µM), for the others: at the top dose activity change, negative = inhibition, most hits filed as inhibitors. hit rate 1.1% among 220,000; further: potency means the concentration at half of the fitted maximal effect; on the % scale 0 is the no-effect control and ±100 the full control effect; nearly all actives have a fitted effect of over 60% in size
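Multiplexed with ATP-based cell death, this channel scores GFP aggregates in PC12 cells expressing inducible HTTex1-Q103-GFP. Induction used 100 nM tebufenozide; compounds were tested in concentration series.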
PNC assembly inh – blocks assembly of the perinucleolar compartment; PC3M PTB-GFP, PNC prevalence imaging, 16 h; active compounds read low; activity change (PNC), negative = inhibition, % at 10 µM; hit rate 3.1% among 140,000;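 active means readout at or below -70, meaning at least 70% loss of cells showing the perinucleolar compartment, a nuclear body marking cancer cells; inconclusive means readout between -30 and a set limit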;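 further: plate controls were DMSO wells for no effect and camptothecin positive control wells for full effect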
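Compounds are pinned in duplicate onto adhered PC3M cells stably expressing GFP-tagged PTB and incubated 16 h at 37 C. Cells are then fixed, nuclei stained with Hoechst, and PNC-positive cells counted.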
* marks the source's active call; other numbers are inactive results; ? = inconclusive; nt = no result given; [ ] = another dose, or the depositor's remark. The full list was thinned out, with hits kept by preference. Unless noted, the call rests on the fitted dose curve; in most records, active means well fitted curve in the direction sought with a large enough effect; inconclusive means small, poorly fitted or top-dose-only effect, or another doubt; inactive means no such curve, though single readings can be large; an effect the other way counts as inactive or inconclusive.

SMILES	HTT ATP protect	HttQ103 aggreg	PNC assembly inh
COc1ccc(C(=O)NC2CCN(C(=S)Nc3ccccc3C)CC2)cc1	-9%[10 µM]	-7%[9.22 µM]	nt
Cc1ccc(NS(=O)(=O)c2cccc(C(=O)Nc3c(C)n(C)n(-c4ccccc4)c3=O)c2)cc1	4%[10 µM]	7%[9.22 µM]	nt
COc1ccc(Nc2nc(C(=O)NCc3ccco3)cs2)cc1	4%[10 µM]	-7%[9.22 µM]	nt
O=C(CSc1nnc(Cc2ccc(Cl)cc2)o1)Nc1ccccc1	-33%	9%	nt
CCOC(=O)c1c(NC(=O)CSc2nc3cccnc3n2C)sc(C(C)=O)c1C	-28%	-23%	-13
COc1ccc(OCc2nnc(SC3CCOC3=O)n2-c2ccccc2)cc1 (configuration not stated)	-1%	-2%	?
O=C(O)/C=C/C(=O)Nc1ccccc1-c1ccccc1	-22%	-5%	-109*
Cn1nc(C(F)(F)F)c(/C=N/OC(=O)c2ccccc2)c1SCc1ccc(Cl)cc1	-89%	?	?
Clc1ccc(Cc2nc(-c3cccnc3)no2)cc1	-17%	4%	-93*
O=C(NC(=S)N1CCCCC1)C12CC3CC(CC(C3)C1)C2	2%	-16%	-24
CCOC(=O)Cc1csc(NC(=O)C(C)Oc2ccc3c(C)cc(=O)oc3c2)n1 (configuration not stated)	-3%[10 µM]	16%	nt
CCC1CCCCN1Cc1nc2c(c(=O)n(C)c(=O)n2C)n1CC(C)C (configuration not stated)	-19%	4%	-95*
CCNC1=C(Cl)C(=O)c2ccccc2C1=O	-25%	13µM*	25
Cc1sc(NC(=S)NC(=O)c2ccco2)c(C(N)=O)c1C	-86%	3%	nt
CCCCSc1nc2c(cnn2-c2ccc(C)c(C)c2)c(=O)[nH]1	9%	7%	21
Cc1cc(NC(=O)CSc2nc3ccccc3c(=O)n2C2CCCC2)no1	-4%[10 µM]	2%	-83*
N#Cc1c(NC(=O)CSc2nc(-c3ccco3)cc(C(F)(F)F)n2)sc2c1CCCC2	33%[10 µM]	-7%	-84*
CCCc1cc(C(=O)N2CCN(C(c3ccccc3)c3ccccc3)CC2)no1	-16%[10 µM]	22µM*	?
CCN(CC)S(=O)(=O)c1ccc(C)c(NC(=O)CN(C)C)c1	14%[10 µM]	-22%	-84*
CCc1c(C)nc2ncnn2c1N1CCC(C(=O)NCc2cccc(OC)c2)CC1	18%	-22%	32
O=C(CCSc1nc(-c2ccco2)cc(C(F)(F)F)n1)N1CCN(c2ccccc2)CC1	-3%[0.074 µM]	-11%	-9
Cc1ccc(NC(=O)C2C3/C=C\CCCCC32)cc1 (configuration not stated)	1%[10 µM]	0%	-81*
COCCOC(=O)c1[nH]c2c(c1C)C(=O)C(C(=O)OC)C(C)C2 (configuration not stated)	-50%	2%	46
CCOC(=O)C1=C(C)NC(=O)NC1C1CC=CCC1 (configuration not stated)	0%	-3%	8
COc1ccc(-c2nnc(SCC(=O)N3CCc4ccccc4C3)o2)cc1	6%[10 µM]	-24%	-5
SMILES	HTT ATP protect	HttQ103 aggreg	PNC assembly inh
CC(C)Cc1cc(C(=O)N2CCC(N3CCC(C(=O)N4CCOCC4)CC3)CC2)n[nH]1	-8%[10 µM]	-18%[9.22 µM]	nt
COc1ccc(NC(=O)C(NC(=O)c2ccc(=O)[nH]c2)c2ccc(OC)cc2)cc1 (configuration not stated)	-4%[10 µM]	11%	-109*
COc1ccc(CSCCc2n[nH]c(=S)n2-c2ccccc2)cc1C	-10%	?	nt
CCCc1cc(C(=O)N(C2CCCCC2)C2CCCCC2)no1	-9%	-21%	34
COc1ccc(CCN(C)CCC(=O)Nc2cc(C)ccc2C)cc1OC	-35%	-18%	-10
Cc1nc(NC(=O)c2ccccc2)sc1-c1csc(Nc2ccc(F)cc2)n1	-60%	?	-100*
COCCn1c(=O)c(-c2cccc(C#N)c2)nc2cnc(N3CCOCC3)nc21	21%	nt	nt
CC[n+]1c(C)sc2c(C)cc(C)cc21	14%[10 µM]	33%	-99*
COc1ccc(C2CC(=O)c3c(C)nc(N4CCN(c5ccccc5)CC4)nc3C2)cc1 (configuration not stated)	6%[10 µM]	0%	-7
O=C(O)CCCN=C1NC2(CCCC2)Cc2ccccc21	6%[10 µM]	4%	-21
O=[N+]([O-])c1cc(S(=O)(=O)Nc2ccccc2)ccc1-n1nnc2ccccc21	-31%	?	-114*
Cc1noc(C)c1COC(=O)Cc1ccc(Cl)c(Cl)c1	-16%[0.074 µM]	0.79µM*	?
C[n+]1ccc(/C=C/c2ccccc2O)c2ccccc21	-29%	?	nt
Cc1ccccc1OCC(=O)NNC=O	-18%	9%	nt
CCNc1nc(Oc2ccc(=O)n(-c3ccccc3)n2)nc(N(C)C)n1	-7%	12%	62
COC(=O)C1CCN(Cc2ccc(C)cc2)CC1	9%	4%	2
O=C(NCCc1ccccc1)c1cccnc1	-11%	-1%[9.22 µM]	-3
CCC(c1nnc(SCC(=O)Nc2ccc(C(C)=O)cc2)n1C1CCCCC1)N(C)C (configuration not stated)	nt	-11%	1
COc1ccc(N=C2SC(CC(=O)Nc3ccc(F)cc3)C(=O)N2Cc2ccco2)cc1 (configuration not stated)	21%[10 µM]	-4%	-6
Cc1ccc(C(C(=O)NC2CCCC2)N(C(=O)Cc2cccs2)c2ccc(C)c(C)c2)o1 (configuration not stated)	0%[10 µM]	20µM*	?
O=S(=O)(/N=C(/NNS(=O)(=O)c1ccccc1)c1ccccc1)c1ccccc1	7%[10 µM]	-7%[9.22 µM]	nt
Cc1ccc(C(=O)CSc2nnc(-c3ccco3)o2)o1	-13%	12%	?
O=C(Nc1ccc2c(c1)CCC2)Nc1ccc2c(c1)OCO2	-51%	-15%	nt
COc1ccc(-n2nnc3c(SCC(=O)c4ccccc4)ncnc32)cc1	-22%	29%	-11
Cc1ccc(N2C(=O)c3ccccc3C2=O)cc1C	7%[10 µM]	-5%	122
SMILES	HTT ATP protect	HttQ103 aggreg	PNC assembly inh
Cc1ccc(-c2cc(C(F)(F)F)n3ncc(C(=O)N4CCN(C)CC4)c3n2)cc1	-18%[10 µM]	?	-100*
COc1ccc(N(CC(=O)Nc2cccc(N(C)S(C)(=O)=O)c2)S(=O)(=O)c2ccc(F)cc2)cc1	-15%[10 µM]	-9%[9.22 µM]	nt
CCN(CC)S(=O)(=O)c1ccc(N/N=C/c2cc(OC)c(OC)cc2OC)nc1	nt	9%	-29
CCCN1C(=O)c2ccc(C(=O)Nc3nccs3)cc2C1=O	-3%	-15%	-85*
CCC(C)(C)NC(=O)C(c1ccc(F)cc1)N(Cc1ccc(OC)cc1)C(=O)c1cnccn1 (configuration not stated)	15%[10 µM]	14%[9.22 µM]	nt
O=C(CN1CCCCCC1)Nc1ccccc1	-16%	5%	nt
CN1CCN(C(=O)c2sc(=S)n(-c3ccccc3)c2N)CC1	1%[10 µM]	?	-97*
COc1ccc(C(=O)OCC(=O)Nc2ccc(Cl)c(C(F)(F)F)c2)c(OC)c1OC	9%[10 µM]	0%	?
CC(=O)SC1CC(=O)N(c2ccc(C(C)(C)C)cc2)C1=O (configuration not stated)	1%[10 µM]	-15%[9.22 µM]	nt
CCN1C(=O)c2cccc3c(S(=O)(=O)N(C(=O)c4ccncc4)c4ccc(OC)cc4)ccc1c23	nt	?	-85*
C/C(CC1CC(C)OC1=O)=N\NC(N)=S (configuration not stated)	-6%[10 µM]	17%	-27
Cc1ccc(S(=O)(=O)/N=c2\sccn2C)cc1	-6%	-15%	99
CCCCn1cnc2c1c(=O)[nH]c(=O)n2CCCC	?	-6%	33

Assay outcomes as filed in PubChem BioAssay.
